Laboratory results from PubChem BioAssay (EPA / NIEHS).
Active and inactive are the calls of the source. The calls were made as follows: active = hit-call score of the fitted dose curve at least 0.9, where 1 is the maximum; inactive = score below 0.9.

Key:
Settings in all cases: mRNA level, 48 h; actives raise or lower the signal
[1] = read-out: sulfotransferase 2A1 (SULT2A1), SULT2A1 (gene 6822); assay: LTEA_HepaRG_SULT2A1: Life Technologies and Expression Analysis (LTEA) Assay for sulfotransferase 2A1 (SULT2A1) using HepaRG (AID 2283531)
How it was run: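 HepaRG human liver cells, 48 h exposure in serum-free induction medium to 8 half-log concentrations topping at 100 µM (0.5% DMSO), duplicate wells. SULT2A1 mRNA measured by TaqMan qRT-PCR, normalized to ACTB/GAPDH/POLR2A; bidirectional fit against DMSO.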

[2] = read-out: Transforming Growth Factor (TGFA), TGFA (gene 7039); assay: LTEA_HepaRG_TGFA: Life Technologies and Expression Analysis (LTEA) Assay for Transforming Growth Factor (TGFA) using HepaRG (AID 2283532)
How it was run: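 HepaRG (human liver line), 48 h exposure, 8 conc. half-log down from 100 uM, 0.5% DMSO vehicle, duplicates; serum-free induction medium. TGFA mRNA by TaqMan qRT-PCR, ACTB/GAPDH/POLR2A normalization; gain/loss fit vs DMSO.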

[3] = read-out: Transforming Growth Factor (TGFB1), TGFB1 (gene 7040); assay: LTEA_HepaRG_TGFB1: Life Technologies and Expression Analysis (LTEA) Assay for Transforming Growth Factor (TGFB1) Transporter using HepaRG (AID 2283533)
How it was run: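 Differentiated HepaRG cells exposed 48 hr in serum-free induction medium to eight half-log concentrations up to 100 uM (0.5% DMSO), duplicate; TGFB1 mRNA by TaqMan qRT-PCR normalised to ACTB, GAPDH, POLR2A; bidirectional fit against DMSO.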

TIMP1, TIMP1 (gene 7076) = assay: LTEA_HepaRG_TIMP1: Life Technologies and Expression Analysis (LTEA) Assay for TIMP1 using HepaRG (AID 2283534)
How it was run: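 Differentiated HepaRG cells exposed 48 h in serum-free induction medium, duplicates, eight half-log concentrations from 100 uM in 0.5% DMSO. TIMP1 mRNA by qRT-PCR normalized to ACTB, GAPDH, POLR2A; bidirectional fitting against DMSO.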

[4] = read-out: Tumor necrosis factor receptor 1 (TNFRSF1A), TNFRSF1A (gene 7132); assay: LTEA_HepaRG_TNFRSF1A: Life Technologies and Expression Analysis (LTEA) Assay for Tumor necrosis factor receptor 1 (TNFRSF1A) using HepaRG (AID 2283535)
How it was run: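 Differentiated HepaRG cells in serum-free induction medium, exposed 48 h in duplicate to 8 half-log concentrations up to 100 uM in 0.5% DMSO. TNFRSF1A mRNA by Fluidigm TaqMan qRT-PCR, normalized to ACTB, GAPDH, POLR2A; bidirectional fit.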

[5] = read-out: Thyroid Hormone Responsive (THRSP), THRSP (gene 7069); assay: LTEA_HepaRG_THRSP: Life Technologies and Expression Analysis (LTEA) Assay for Thyroid Hormone Responsive (THRSP) using HepaRG (AID 2283536)
How it was run: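 mRNA induction or loss relative to 0.5% DMSO vehicle was fitted bidirectionally across an eight-point curve whose highest exposure was 100 uM. Human HepaRG liver cells received chemicals in duplicate over 48 h before RNA extraction.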

[6] = read-out: Cellular tumor antigen p53 (Homo sapiens) (UniProt P04637); assay: LTEA_HepaRG_TP53: Life Technologies and Expression Analysis (LTEA) Assay for Tumor Protein P53 (TP53) using HepaRG (AID 2283537)
How it was run: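 TP53 transcript measured by qRT-PCR, normalized to three housekeeping genes, after 48 h treatment of human HepaRG cultures with chemicals from 100 uM downward in half-log steps (0.5% DMSO vehicle, serum-free induction medium). Up- or down-regulation fitted against DMSO.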

[7] = read-out: UDP glucuronosyltransferase (UGT1A1), UGT1A1 (gene 54658); assay: LTEA_HepaRG_UGT1A1: Life Technologies and Expression Analysis (LTEA) Assay for UDP glucuronosyltransferase (UGT1A1) using HepaRG (AID 2283538)
How it was run: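 Human liver HepaRG cultures receive test chemical for 48 h, up to 100 uM in 0.5% DMSO, with phenobarbital induction controls. UGT1A1 mRNA is measured by qRT-PCR and normalized to ACTB, GAPDH and POLR2A.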

[8] = read-out: UDP glucuronosyltransferase (UGT1A6), UGT1A6 (gene 54578); assay: LTEA_HepaRG_UGT1A6: Life Technologies and Expression Analysis (LTEA) Assay for UDP glucuronosyltransferase (UGT1A6) using HepaRG (AID 2283539)
How it was run: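 Differentiated HepaRG cells, ~100,000/well, were exposed for 48 h in serum-free induction medium with 0.5% DMSO to 8-point half-log series topping at 100 uM, in duplicate. mRNA measured by Fluidigm TaqMan qRT-PCR, normalized to ACTB, GAPDH and POLR2A.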

[9] = read-out: X-box binding protein 1 (XBP1), XBP1 (gene 7494); assay: LTEA_HepaRG_XBP1: Life Technologies and Expression Analysis (LTEA) Assay for X-box binding protein 1 (XBP1) using HepaRG (AID 2283540)
How it was run: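 Differentiated human HepaRG cells in serum-free induction medium exposed 48 h in duplicate to eight half-log concentrations up to 100 uM in 0.5% DMSO. XBP1 mRNA measured by Fluidigm TaqMan qRT-PCR, normalized to ACTB, GAPDH, POLR2A; bidirectional fitting against DMSO.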

Measured: AC50

Chain of Cellular tumor antigen p53 (Homo sapiens) (P04637 whole entry, looked up): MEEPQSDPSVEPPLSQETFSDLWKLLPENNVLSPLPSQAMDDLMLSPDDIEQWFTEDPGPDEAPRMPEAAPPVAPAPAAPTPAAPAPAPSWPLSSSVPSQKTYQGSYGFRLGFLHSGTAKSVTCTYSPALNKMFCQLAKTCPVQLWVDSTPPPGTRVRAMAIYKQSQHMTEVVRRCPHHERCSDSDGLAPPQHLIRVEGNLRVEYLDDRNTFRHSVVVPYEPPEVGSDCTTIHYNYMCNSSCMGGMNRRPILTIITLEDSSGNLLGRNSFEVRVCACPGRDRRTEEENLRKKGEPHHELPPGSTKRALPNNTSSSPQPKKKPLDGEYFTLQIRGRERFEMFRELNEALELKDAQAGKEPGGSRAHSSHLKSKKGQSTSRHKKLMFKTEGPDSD

CCOc1nc(F)cc2nc(S(=O)(=O)Nc3c(Cl)cccc3Cl)nn12
inactive: all assays above

CC(C)NC(=O)N1CC(=O)N(c2cc(Cl)cc(Cl)c2)C1=O
active: [1] 13.1 µM | [5] 50 µM | [7] 4.3 µM | [9] 14.8 µM
inactive: all other assays above

CCOc1cc(C(C)(C)C)ccc1C1COC(c2c(F)cccc2F)=N1 (stereo not drawn)
active: [1] 8.25 µM | [7] 8.48 µM
not listed: [6]
inactive: all other assays above

CC1(C)C(C(=O)OC(C#N)c2cccc(Oc3ccccc3)c2)C1(C)C (stereo not drawn)
active: [7] 50 µM
inactive: all other assays above

COCC(C)N(C(=O)CCl)c1c(C)csc1C (stereo not drawn)
active: [7] 22.2 µM
inactive: all other assays above

COc1cc(Cl)c(OC)cc1Cl
active: [7] 2.69 µM
inactive: all other assays above

O=C(O)c1c(Cl)ccc2cc(Cl)cnc12
not listed: [6] | [9]
inactive: all other assays above

CCCCOCN(C(=O)CCl)c1c(CC)cccc1CC
active: [7] 50 µM
inactive: all other assays above

COC(=O)c1c(C(F)F)nc(C(F)(F)F)c(C2=NCCS2)c1CC(C)C
active: [7] 5.73 µM
inactive: all other assays above

CCCN(CC)CC1COC2(CCC(C(C)(C)C)CC2)O1 (stereo not drawn)
active: [5] 0.319 µM
inactive: all other assays above

CC(C)=CC1C(C(=O)OCc2coc(Cc3ccccc3)c2)C1(C)C (stereo not drawn)
active: [7] 39.4 µM
not listed: [6]
inactive: all other assays above

COP(=S)(OC)Oc1ccc([N+](=O)[O-])c(C)c1
active: [7] 11.5 µM
inactive: all other assays above

N#CN=C1SCCN1Cc1ccc(Cl)nc1
inactive: all assays above

CC1(C)C(C=C(Cl)Cl)C1C(=O)OC(C#N)c1cccc(Oc2ccccc2)c1 (stereo not drawn)
active: [7] 17.3 µM
inactive: all other assays above

N#Cc1c(Cl)cccc1Cl
inactive: all assays above

CCNP(=S)(OC)O/C(C)=C/C(=O)OC(C)C (stereo not drawn)
active: [5] 32.6 µM | [7] 9.32 µM
inactive: all other assays above

N#Cc1c[nH]cc1-c1cccc2c1OC(F)(F)O2
active: [1] 50 µM | [5] 18 µM | [6] 71.3 µM | [7] 34.3 µM
not listed: [3]
inactive: all other assays above

CO/N=C(/C1=NOCCO1)c1ccccc1Oc1ncnc(Oc2ccccc2Cl)c1F
inactive: [3] | [4] | [9]
active: [1] 33.9 µM | [2] 31.2 µM | TIMP1, TIMP1 (gene 7076) 50 µM | [5] 27.1 µM | [6] 27.1 µM | [7] 35.8 µM | [8] 50 µM

O=c1n(Cl)c(=O)n(Cl)c(=O)n1Cl
inactive: all assays above

CCOP(=S)(OCC)Oc1nc(Cl)n(C(C)C)n1
active: [5] 26.1 µM | [7] 12.5 µM
inactive: all other assays above

CCNC(=O)NC(=O)C(C#N)=NOC
active: [4] 0.27 µM | [8] 0.306 µM
not listed: [6]
inactive: all other assays above

Cc1nc(N(C)C)nc(OC(=O)N(C)C)c1C
active: [7] 13.9 µM
not listed: [6] | [9]
inactive: all other assays above

COC(=O)N(C(=O)N1CO[C@@]2(C(=O)OC)Cc3cc(Cl)ccc3C2=N1)c1ccc(OC(F)(F)F)cc1
active: [1] 65 µM | [5] 40 µM | [7] 10 µM
inactive: all other assays above

CCN(CC)c1nc(C)cc(OP(=S)(OC)OC)n1
active: [7] 12.8 µM | [8] 3.58 µM
inactive: all other assays above

Cc1c(COC(=O)[C@@H]2[C@H](/C=C(\Cl)C(F)(F)F)C2(C)C)cccc1-c1ccccc1
active: [7] 11.7 µM
inactive: all other assays above

O=C1C2CC=CCC2C(=O)N1SC(Cl)(Cl)Cl (stereo not drawn)
active: [5] 16.2 µM
inactive: all other assays above

COP(=S)(OC)SCn1nnc2ccccc2c1=O
active: [7] 43.2 µM
inactive: all other assays above

Clc1nc(Cl)nc(Nc2ccccc2Cl)n1
inactive: all assays above

CC(C)(C)C(=O)C(Oc1ccc(Cl)cc1)n1cncn1 (stereo not drawn)
active: [5] 33 µM | [7] 6.35 µM
not listed: [1] | [9]
inactive: all other assays above

CSC(=O)c1c(C(F)F)nc(C(F)(F)F)c(C(=O)SC)c1CC(C)C
active: [7] 11.7 µM
inactive: all other assays above

C=C(C)CN(CC)c1c([N+](=O)[O-])cc(C(F)(F)F)cc1[N+](=O)[O-]
active: [7] 50 µM
inactive: all other assays above

COCc1cnc(C2=NC(C)(C(C)C)C(=O)N2)c(C(=O)O)c1 (stereo not drawn)
not listed: [6] | [9]
inactive: all other assays above

CC(C)Oc1cccc(NC(=O)c2ccccc2C(F)(F)F)c1
active: [7] 29.4 µM
inactive: all other assays above

Cc1cnc(C2=NC(C)(C(C)C)C(=O)N2)c(C(=O)O)c1 (stereo not drawn)
inactive: all assays above

CS(=O)(=O)c1ccc(C(=O)C2C(=O)CCCC2=O)c([N+](=O)[O-])c1
inactive: all assays above
